What follows are compounds tested against Solute carrier family 2, facilitated glucose transporter member 1 (Homo sapiens) (UniProt P11166) (assay: ST_JUDE_LEISH: Cytotoxicity at 2uM final concentration against transgenic Leishmania Mexicana promastigotes LmGLUT1 that are glucose transport deficient and complemented with the human glucose transporter GLUT1. Activity is measured by DNA content using SYBR green in vitro).
Solute carrier family 2, facilitated glucose transporter member 1 (Homo sapiens), sequence (P11166 whole entry): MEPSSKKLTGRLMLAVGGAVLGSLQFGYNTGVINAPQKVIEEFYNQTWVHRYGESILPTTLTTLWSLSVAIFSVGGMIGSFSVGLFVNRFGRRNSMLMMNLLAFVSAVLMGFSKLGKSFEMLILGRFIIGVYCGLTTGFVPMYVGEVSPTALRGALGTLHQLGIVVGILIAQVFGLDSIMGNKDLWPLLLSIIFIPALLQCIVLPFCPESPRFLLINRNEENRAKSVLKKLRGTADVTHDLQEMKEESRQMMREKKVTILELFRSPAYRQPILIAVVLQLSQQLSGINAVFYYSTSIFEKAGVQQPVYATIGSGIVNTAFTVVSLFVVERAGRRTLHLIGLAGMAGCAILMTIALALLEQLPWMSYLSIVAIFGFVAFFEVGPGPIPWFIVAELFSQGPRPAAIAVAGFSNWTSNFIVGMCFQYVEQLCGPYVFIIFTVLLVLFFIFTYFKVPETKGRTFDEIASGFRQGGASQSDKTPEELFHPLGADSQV
Type: functional
`CC(=O)N(C)c1cccc(C(=O)Nc2ccc(-c3cccc(-c4nc5cccc(C)c5[nH]4)c3)cc2)c1` showed an inhibition of 2.19%. `O=C(NCC1CCC(C(=O)NCCc2ccc(Cl)c(Cl)c2)CC1)c1ccc(O)c(-c2ccc(Cl)c(Cl)c2)c1` (stereo not given) was tested, and the inhibition was -0.17%. In the case of `Cc1[nH]c(C)c(-c2ccc(Oc3ccc(C(F)(F)F)cc3)cc2)c(=O)c1Br`, the inhibition is reported as 3.22%. `COc1ccc2nccc(N(C)CC3(O)CCC(NCc4ccc5c(n4)NC(=O)CS5)CC3)c2n1` (stereo not given) showed an inhibition of 3.69%. Compound `CCOC(=O)CN1Cc2cc(NCc3ccc4ccc5nc(C)[nH]c(=O)c5c4c3)ccc2C1=O` has an inhibition of 0.55%. Work on `CN(C)c1ccc(-c2nnc(Sc3ccc(C#N)c([N+](=O)[O-])c3)n2Cc2ccco2)cc1` yielded an inhibition of 3.82%. With `CCn1c(-c2nonc2N)nc2cnc(Oc3cccc(NC(=O)c4ccc(OCCCN5CCCCC5)cc4)c3)cc21` the inhibition was 16.4%. `CC(=O)c1ccc(NC(=O)Nc2ccc3nccc(N4CCN(C)CC4)c3c2)cc1` showed an inhibition of 1.22%. Compound `CC(=O)Nc1ccc(OCCCN(Cc2ccccc2C(F)(F)F)c2ccc(C(F)(F)F)c(C#N)c2)c(Cl)c1` has an inhibition of 6.79%. For `CN1CCN(CCCNCc2cccc(-c3ccc(CNCCc4ccccc4)cc3)c2)CC1`, the inhibition was 2.41%. With `CO/C(=C\C=C\c1cc2cc(Cl)c(Cl)cc2[nH]1)C(=O)NCCCN1CCCC[C@H]1C` the inhibition was 3.27%. With `c1ccc(-c2cc(NCCCCCCCCNc3cc(-c4ccccc4)nc4ccccc34)c3ccccc3n2)cc1` the inhibition was 105%. In the case of `COc1ccc(NC(=O)C2CCN(CCCCCNC(=O)/C=C/c3ccc(Cl)c(Cl)c3)CC2)cc1`, the inhibition is reported as 2.19%. Compound `C[C@@H](Nc1nc(NCc2ccccc2)c2sccc2n1)c1ccccc1` has an inhibition of 24%. With `COc1ccc2nccc([C@@H](O)CN3CCC(NC(=O)c4ccc(Cl)c(Cl)c4)CC3)c2c1` the inhibition was 25.5%. `O=C(NC1CCN(Cc2ccccc2)CC1)c1ccc(-c2nc3cc(Cl)c(F)cc3[nH]2)s1` was tested, and the inhibition was 3.32%. In the case of `CN(C)c1nc2cc(-n3cnc4cc(-c5ccc(Cl)cc5)sc4c3=O)ccc2n1CCCN1CCCCC1`, the inhibition is reported as 9.33%. For `Cc1ccc(O)cc1Nc1ccnc2cc(-c3csc(CN(C)CCN(C)C)n3)ccc12`, the inhibition was -0.07%. With `Cc1cc(N2CCC(C)CC2)nc2cc(O)ccc12` the inhibition was 1%. Work on `O=C1CCCN1CCCNCc1ccc(-c2cccc(-c3nc4cc(C(F)(F)F)ccc4[nH]3)c2)cc1` yielded an inhibition of 1.71%. Compound `Cc1ccccc1C(=O)Nc1cccc(-c2nc3ncccn3c2C)c1` has an inhibition of 3.33%. With `O=S(=O)(Nc1ccc2nccc(N3CCNCC3)c2c1)c1ccc2c(Cl)cccc2c1` the inhibition was 0.28%. In the case of `CCOc1cccc(C(=O)Nc2cccc(CN3CCCN(Cc4ccc(O)cc4)CC3)c2)c1`, the inhibition is reported as 3.17%. With `Cn1c(=O)c2cc(C(=O)NCCCN3CCCCCC3)sc2c2ccccc21` the inhibition was 2.89%. Compound `c1ccc(-c2nc3ccccc3[nH]2)c(Nc2ccnc3cc(-c4nccs4)ccc23)c1` has an inhibition of 4.76%. `O=C(Nc1ccc(Cl)c(Cl)c1)N1CCc2ccc(OCCCN3CCCCC3)cc2CC1` was tested, and the inhibition was 17.5%. With `COc1ccccc1C1CCN(C2CCC(NC(=O)/C=C/c3cccc(C(F)(F)F)c3)CC2)CC1` (stereo not given) the inhibition was 3.95%. Work on `CCc1ccc(-c2nc3cc(NC(=O)c4ccc([N+](=O)[O-])o4)ccc3o2)cc1` yielded an inhibition of 1.01%. `COc1ccc2nccc([C@@H](O)CN3CCC(NCc4cc5cccc(O)c5[nH]4)CC3)c2c1` gave an inhibition of 1.85%. For `Oc1ccc(Br)cc1-c1nc2ccc(Cl)cc2nc1-c1cc(Br)ccc1O`, the inhibition was 1.9%. Compound `c1cc(CNCC2CCCO2)cc(-c2cccc(-c3nc4ccccc4[nH]3)c2)c1` (stereo not given) has an inhibition of 1.58%. In the case of `Cn1cncc1-c1ccc2ncnc(Nc3ccc4c(cnn4Cc4ccccc4)c3)c2c1`, the inhibition is reported as 1.39%. Compound `CC(C)NCc1ccc(-c2cccc(-c3nc4cc(F)ccc4[nH]3)c2)cc1` has an inhibition of -1.78%. Compound `Cc1[nH]c(C)c(-c2ccc(OCc3ccccc3C(F)(F)F)nc2)c(=O)c1Br` has an inhibition of 4.88%. Compound `N#Cc1ccc(-c2nc3c(N4CCCC4)cccc3n2CCNCc2ccccc2)cc1` has an inhibition of 12.3%. Compound `C=CC[C@@H](C(=O)OCC)[C@@H]1[C@@H](N(CC=C)C(=O)OC(C)(C)C)CCN1C(=O)OCc1ccccc1` has an inhibition of 2.71%. With `O=C(C=Cc1cccs1)Nc1ccc(-c2nc3ccccc3[nH]2)cc1` the inhibition was 1.65%. `c1ccc(CN2CCc3cc4nccc(N5CCNCC5)c4cc32)cc1` gave an inhibition of -3.94%. `CCC(NCc1ccc(-c2cncc(C(=O)NCC(C)C)c2)cc1)c1ccccc1` (stereo not given) showed an inhibition of 7.89%. In the case of `CCCCNCc1ccc(-c2nc(CN(CCCn3ccnc3)C(=O)C3COc4ccccc4O3)cs2)cc1` (stereo not given), the inhibition is reported as 0.43%.

Each compound was assayed against Hexose transporter 1 (Plasmodium falciparum) (UniProt O97467) (assay: ST_JUDE_LEISH: Cytotoxicity at 2uM final concentration against transgenic Leishmania Mexicana promastigotes LmPfHT that are glucose transport deficient and complemented with the Plasmodium falciparum hexose transporter. Activity is measured by DNA content using SYBR green in vitro).
Type: functional
`CC(=O)N(C)c1cccc(C(=O)Nc2ccc(-c3cccc(-c4nc5cccc(C)c5[nH]4)c3)cc2)c1` was tested, and the inhibition was 1.06%. Work on `O=C(NCC1CCC(C(=O)NCCc2ccc(Cl)c(Cl)c2)CC1)c1ccc(O)c(-c2ccc(Cl)c(Cl)c2)c1` (stereo not given) yielded an inhibition of 0.8%. In the case of `Cc1[nH]c(C)c(-c2ccc(Oc3ccc(C(F)(F)F)cc3)cc2)c(=O)c1Br`, the inhibition is reported as 5.35%. Work on `COc1ccc2nccc(N(C)CC3(O)CCC(NCc4ccc5c(n4)NC(=O)CS5)CC3)c2n1` (stereo not given) yielded an inhibition of 3.78%. For `CCOC(=O)CN1Cc2cc(NCc3ccc4ccc5nc(C)[nH]c(=O)c5c4c3)ccc2C1=O`, the inhibition was 1.98%. Work on `CN(C)c1ccc(-c2nnc(Sc3ccc(C#N)c([N+](=O)[O-])c3)n2Cc2ccco2)cc1` yielded an inhibition of 2.83%. With `CCn1c(-c2nonc2N)nc2cnc(Oc3cccc(NC(=O)c4ccc(OCCCN5CCCCC5)cc4)c3)cc21` the inhibition was 25.8%. In the case of `CC(=O)c1ccc(NC(=O)Nc2ccc3nccc(N4CCN(C)CC4)c3c2)cc1`, the inhibition is reported as 1.77%. `CC(=O)Nc1ccc(OCCCN(Cc2ccccc2C(F)(F)F)c2ccc(C(F)(F)F)c(C#N)c2)c(Cl)c1` showed an inhibition of 5.68%. For `CN1CCN(CCCNCc2cccc(-c3ccc(CNCCc4ccccc4)cc3)c2)CC1`, the inhibition was 3.07%. `CO/C(=C\C=C\c1cc2cc(Cl)c(Cl)cc2[nH]1)C(=O)NCCCN1CCCC[C@H]1C` gave an inhibition of 2.98%. In the case of `c1ccc(-c2cc(NCCCCCCCCNc3cc(-c4ccccc4)nc4ccccc34)c3ccccc3n2)cc1`, the inhibition is reported as 104%. `COc1ccc(NC(=O)C2CCN(CCCCCNC(=O)/C=C/c3ccc(Cl)c(Cl)c3)CC2)cc1` gave an inhibition of 2.22%. For `C[C@@H](Nc1nc(NCc2ccccc2)c2sccc2n1)c1ccccc1`, the inhibition was 22.3%. Work on `COc1ccc2nccc([C@@H](O)CN3CCC(NC(=O)c4ccc(Cl)c(Cl)c4)CC3)c2c1` yielded an inhibition of 41.7%. In the case of `O=C(NC1CCN(Cc2ccccc2)CC1)c1ccc(-c2nc3cc(Cl)c(F)cc3[nH]2)s1`, the inhibition is reported as 3.3%. Compound `CN(C)c1nc2cc(-n3cnc4cc(-c5ccc(Cl)cc5)sc4c3=O)ccc2n1CCCN1CCCCC1` has an inhibition of 10.8%. Compound `Cc1ccc(O)cc1Nc1ccnc2cc(-c3csc(CN(C)CCN(C)C)n3)ccc12` has an inhibition of -0.87%. In the case of `Cc1cc(N2CCC(C)CC2)nc2cc(O)ccc12`, the inhibition is reported as 0.44%. For `O=C1CCCN1CCCNCc1ccc(-c2cccc(-c3nc4cc(C(F)(F)F)ccc4[nH]3)c2)cc1`, the inhibition was -0.32%. In the case of `Cc1ccccc1C(=O)Nc1cccc(-c2nc3ncccn3c2C)c1`, the inhibition is reported as 3.11%. Compound `O=S(=O)(Nc1ccc2nccc(N3CCNCC3)c2c1)c1ccc2c(Cl)cccc2c1` has an inhibition of -0.67%. `CCOc1cccc(C(=O)Nc2cccc(CN3CCCN(Cc4ccc(O)cc4)CC3)c2)c1` was tested, and the inhibition was 3.14%. `Cn1c(=O)c2cc(C(=O)NCCCN3CCCCCC3)sc2c2ccccc21` gave an inhibition of 4.91%. `c1ccc(-c2nc3ccccc3[nH]2)c(Nc2ccnc3cc(-c4nccs4)ccc23)c1` gave an inhibition of 0.91%. For `O=C(Nc1ccc(Cl)c(Cl)c1)N1CCc2ccc(OCCCN3CCCCC3)cc2CC1`, the inhibition was 16.2%. `COc1ccccc1C1CCN(C2CCC(NC(=O)/C=C/c3cccc(C(F)(F)F)c3)CC2)CC1` (stereo not given) was tested, and the inhibition was 3.68%. For `CCc1ccc(-c2nc3cc(NC(=O)c4ccc([N+](=O)[O-])o4)ccc3o2)cc1`, the inhibition was 2.33%. With `COc1ccc2nccc([C@@H](O)CN3CCC(NCc4cc5cccc(O)c5[nH]4)CC3)c2c1` the inhibition was 2.02%. In the case of `Oc1ccc(Br)cc1-c1nc2ccc(Cl)cc2nc1-c1cc(Br)ccc1O`, the inhibition is reported as 1.4%. For `c1cc(CNCC2CCCO2)cc(-c2cccc(-c3nc4ccccc4[nH]3)c2)c1` (stereo not given), the inhibition was 1.76%. With `Cn1cncc1-c1ccc2ncnc(Nc3ccc4c(cnn4Cc4ccccc4)c3)c2c1` the inhibition was 2.21%. `CC(C)NCc1ccc(-c2cccc(-c3nc4cc(F)ccc4[nH]3)c2)cc1` gave an inhibition of 0.53%. Compound `Cc1[nH]c(C)c(-c2ccc(OCc3ccccc3C(F)(F)F)nc2)c(=O)c1Br` has an inhibition of 6.13%. With `N#Cc1ccc(-c2nc3c(N4CCCC4)cccc3n2CCNCc2ccccc2)cc1` the inhibition was 11%. Work on `C=CC[C@@H](C(=O)OCC)[C@@H]1[C@@H](N(CC=C)C(=O)OC(C)(C)C)CCN1C(=O)OCc1ccccc1` yielded an inhibition of 1.22%. `O=C(C=Cc1cccs1)Nc1ccc(-c2nc3ccccc3[nH]2)cc1` was tested, and the inhibition was 0.72%. In the case of `c1ccc(CN2CCc3cc4nccc(N5CCNCC5)c4cc32)cc1`, the inhibition is reported as -1.76%. `CCC(NCc1ccc(-c2cncc(C(=O)NCC(C)C)c2)cc1)c1ccccc1` (stereo not given) was tested, and the inhibition was 7.18%. Compound `CCCCNCc1ccc(-c2nc(CN(CCCn3ccnc3)C(=O)C3COc4ccccc4O3)cs2)cc1` (stereo not given) has an inhibition of 4.78%.

Reference: ChEMBL document CHEMBL3433997, “St. Jude Leishmania screening dataset” (2016)
